In the first assay the target is KBTBD10. The assay can be described thus: pooled miR-30 sensor sort-seq; sequence = guide strand. As to conditions: shRNA.
In turn, TTTATCATCCACCTCTCCCAGA yielded a sensor-assay potency score (higher = more potent) of -0.692.

For the sequence TTGTACATTTTTTGTCATCTGT, the sensor-assay potency score (higher = more potent) was -0.405.

The sequence TGAAGCATAACGTATTTCCTTC displayed a sensor-assay potency score (higher = more potent) of -0.295. TTTTGCTGGGTAACAATGCTGG yielded a sensor-assay potency score (higher = more potent) of -0.684.

ATTGTCTAGCACTACCTCCTTT: the sensor-assay potency score (higher = more potent) is -0.463. The sequence TATGTCATTGACTTCAGTGGGT showed a sensor-assay potency score (higher = more potent) of 0.618. As to TAAGGTAGCATTCATTTTCCGT, the sensor-assay potency score (higher = more potent) was -0.0345.

With TTGCATACAGAGATCCAGCCAG, the sensor-assay potency score (higher = more potent) is -0.134. Still for that read-out and setting: in the case of TTGCTAGGCAACTAGCTCCTGA it was -0.209; in that of TTGTCTAGCACTACCTCCTTTT, -0.574. For TAGCTCCTGAAGCATAACGTAT, the sensor-assay potency score (higher = more potent) was -1.66. For TTTGCCTGCAACTACATAGATT, the sensor-assay potency score (higher = more potent) is -1.51.

For another assay, the target named is KBTBD12. The assay is described as above. The conditions noted are these: shRNA.
Regarding TTCATCAGGAAGATCCATCTGA, the sensor-assay potency score (higher = more potent) stood at 0.942. Same read-out and setting: then TATATTTTTGACACACACTGAA, with 0.336; and TTCTTCATCAGGAAGATCCATC, with -0.961. TAAATCTTCAGCTCCAATCTGC yielded a sensor-assay potency score (higher = more potent) of 0.302.

The sequence TTGTAGTGTCTTATTTACCCTA registered a sensor-assay potency score (higher = more potent) of -0.555.

Regarding TTATTCAGTAAATTCAAGCTAT, the sensor-assay potency score (higher = more potent) is -0.287. The sequence TACAGCTGTACTGAATCGGTAC showed a sensor-assay potency score (higher = more potent) of -0.257. For TATGTCTTGATCTGATTCCTGA, the sensor-assay potency score (higher = more potent) came to 0.119. Same read-out and setting: in the case of TGGTCATCTAGCTACAACCTAC it was -1.11.

These data come from the OligoGym collection.
Further: reference of the scale not given here.
